Measurements reported in PubChem BioAssay AID588763 (NMMLSC, 2011).
Entries with a potency or affinity are not part of this list. Calls of active or inactive are those of the source. How the calls were made is not given here.

Target: Beta-2 adrenergic receptor (Homo sapiens) (UniProt P07550)
Assay: ADRB2 activation measured by internalization – cell-based, FAP fluorogen, flow cytometry, cherry pick 1, dose response (AID 588763)
Conditions: AM2.2-beta2AR cells, 90 min; series mostly up to 33 µM; activation (receptor internalization): at the top concentration

Chain of Beta-2 adrenergic receptor (Homo sapiens) (P07550 whole entry, looked up): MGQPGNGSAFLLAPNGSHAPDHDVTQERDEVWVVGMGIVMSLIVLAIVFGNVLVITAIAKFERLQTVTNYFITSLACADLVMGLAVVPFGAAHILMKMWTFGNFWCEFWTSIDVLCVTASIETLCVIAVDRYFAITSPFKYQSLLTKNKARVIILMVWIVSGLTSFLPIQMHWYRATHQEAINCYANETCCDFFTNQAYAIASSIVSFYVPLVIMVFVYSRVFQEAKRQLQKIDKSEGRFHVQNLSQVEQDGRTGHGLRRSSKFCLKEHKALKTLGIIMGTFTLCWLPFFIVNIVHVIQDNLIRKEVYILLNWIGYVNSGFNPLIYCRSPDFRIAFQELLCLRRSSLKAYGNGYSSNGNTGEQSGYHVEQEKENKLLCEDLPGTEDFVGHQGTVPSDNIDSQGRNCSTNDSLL

Activation (receptor internalization), inactive:
Cn1nnnc1Sc1ncnc2scc(-c3cc4ccccc4o3)c12 106%
Cc1ccc(-c2nnc(SCc3nc4ccccc4[nH]3)n2Cc2ccco2)cc1 -2.47%
CC(NCCc1ccc(O)cc1)C(O)c1ccc(O)cc1 (stereo not drawn) -3.89%
O=C(Nc1ccccc1C(=O)O)c1cccc(N2C(=O)c3ccccc3C2=O)c1 -11.9%
COc1ccc(C)cc1S(=O)(=O)N(C)CC(=O)N1CCN(c2ccccc2)CC1 -0.827%
O=C(COc1ccc(S(=O)(=O)N2CCOCC2)cc1)Nc1ccccc1F -2.76%
COc1cc(NC(=O)c2ccco2)c(OC)cc1NC(=O)c1cc(OC)c(OC)c(OC)c1 4.51%
CCCCn1c(=N)n(CC(=O)c2ccc(Br)s2)c2ccccc21 98.7%
CCOC(=O)C1CCN(C(=O)COC(=O)c2ccccc2C(=O)c2ccc(Cl)cc2)CC1 27.5%
Cc1ccc(-c2nc(NC(=O)c3cc(C(C)(C)C)nn3C)sc2C)cc1Cl 14.2%
COc1ccc(OC)c(C(=O)NC(CC(N)=O)c2ccc(N3CCN(c4ccccn4)CC3)c([N+](=O)[O-])c2)c1 (stereo not drawn) 9.33%
CC(NC(=O)c1cc(COc2ccc3ncccc3c2)on1)c1ccc(F)cc1 (stereo not drawn) 27.1%
NS(=O)(=O)c1ccc(NC(=O)c2cccc(N3C(=O)c4ccccc4C3=O)c2)cc1 95.3%
COc1cc(NC(=O)c2ccc3c(c2)OCO3)ccc1NC(=O)c1ccco1 -12.7%
CCOc1ccc(NC(=O)COc2ccc(S(=O)(=O)N3CCCC3)cc2)cc1 -10.2%
Cc1cc(S(=O)(=O)N2CCOCC2)ccc1OCC(=O)Nc1ccccc1C(F)(F)F 4.85%
Cc1cccc(C)c1NC(=O)Cn1nnc(-c2ccc(N3CCOCC3)cc2)n1 -4.76%
Cc1cnn(-c2nc(-c3ccccc3)cc(-c3ccccc3)n2)c1 107%
CC1CCCN(C(C(=O)Nc2ccc3c(c2)OCO3)c2ccccc2)C1 (stereo not drawn) 35.9%
O=[N+]([O-])c1cnc(Sc2ccncn2)s1 -467%
CC(C)CNc1ncnc2c1sc1nc(N3CCOCC3)c3c(c12)CC(C)(C)OC3 -1.37%
COc1ccc(NC(=O)c2cccc(N3C(=O)c4cccc([N+](=O)[O-])c4C3=O)c2)cc1 1.29%
Cc1ccccc1NC(=O)COc1ccc(S(=O)(=O)N2CCCC2)cc1C -0.639%
CCOc1ccccc1CNC(=O)C1CCN(c2nnc(C)c3c(C)n(-c4ccc(C)cc4)nc23)CC1 76.3%
CCCC(=O)N1CCN(c2ccc(NC(=O)c3ccc([N+](=O)[O-])o3)cc2Cl)CC1 31%
COc1ccc(-c2nc(NC(=O)c3cc(C(C)(C)C)nn3C)sc2C)cc1 33.8%
COC(=O)c1ccc(CN2CCC(Oc3ccc(C(=O)N4CCCCC4)cc3)CC2)cc1 -1.5%
O=C(CN1CCOCC1)N1CCN(c2nnc(-c3ccccc3)c3ccccc23)CC1 101%
COc1cc(CNCCc2ccc(S(N)(=O)=O)cc2)ccc1OCc1ccc(Cl)cc1 46.7%
CSc1ccc(CCNC(=O)C2CCN(c3nnc(-n4cccc4)s3)CC2)cc1 88.6%
CCOc1ccc(CNC(=O)C2CCN(c3nnc(C)c4c(C)n(-c5ccc(C)cc5)nc34)CC2)cc1 65.3%

outcome, inactive:
COc1ccccc1CNC(=O)CCn1c(=O)[nH]c2ccsc2c1=O
COc1ccc(S(=O)(=O)N(C)CC(=O)N2CCN(c3ccc(F)cc3)CC2)cc1OC
